Test results taken from PubChem BioAssay AID624330 (Southern Research Specialized Biocontainment Screening …, 2012).
“And” between values parts separate entries of the source, which are not always exact repeats. Identical values can stand only once. In all, about 340,000 compounds went through this assay and about 2,100 (0.62%) were called active.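 The calls were made as follows: active = first-screen hits whose inhibition reached a set limit at any dose in the follow-up dose series; inconclusive = inhibition above the set first-screen limit but never retested; inactive = the rest.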 The list is a sample of the results. Measured potencies and affinities stand elsewhere.

Target: Rac GTPase-activating protein 1 (Homo sapiens) (UniProt Q9H0H5)
Sequence (Q9H0H5 whole entry, looked up): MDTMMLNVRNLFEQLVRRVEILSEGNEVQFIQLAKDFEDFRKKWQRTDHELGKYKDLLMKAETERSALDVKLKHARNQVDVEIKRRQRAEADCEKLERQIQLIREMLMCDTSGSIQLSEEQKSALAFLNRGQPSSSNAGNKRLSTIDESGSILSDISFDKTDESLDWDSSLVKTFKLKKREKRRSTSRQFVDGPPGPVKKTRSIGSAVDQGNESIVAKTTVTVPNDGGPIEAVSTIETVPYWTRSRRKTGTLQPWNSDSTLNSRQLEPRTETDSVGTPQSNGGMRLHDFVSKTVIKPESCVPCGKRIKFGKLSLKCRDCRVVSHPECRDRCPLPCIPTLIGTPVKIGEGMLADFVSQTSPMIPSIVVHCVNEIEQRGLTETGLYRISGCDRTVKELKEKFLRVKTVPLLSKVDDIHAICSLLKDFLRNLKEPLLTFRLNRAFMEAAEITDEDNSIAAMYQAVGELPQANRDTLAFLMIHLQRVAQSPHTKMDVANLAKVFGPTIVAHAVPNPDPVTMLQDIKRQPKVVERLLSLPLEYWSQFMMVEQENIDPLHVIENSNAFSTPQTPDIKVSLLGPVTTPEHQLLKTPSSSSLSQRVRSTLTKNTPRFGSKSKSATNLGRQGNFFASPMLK
Assay: MgcRacGAP GTPase-activating activity inhibitors, confirmation, biochemical, ADP Hunter fluorescence, primary and confirmatory (AID 624330);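 also: fluorescence reports GDP produced by GAP-driven GTP hydrolysis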
Settings: MgcRacGAP-stimulated Rac1 GTP hydrolysis, at 30 µM, stronger effect = higher value, GST-tagged Rac1 F28L mutant substrate

inhibition, inactive:
O=c1c2cc(F)ccc2sn1-c1ccc(F)cc1 30.6%
O=c1c2cc(C(F)(F)F)ccc2sn1-c1ccccc1 24.6%
OCCOCCN1CCN(C2=Nc3ccccc3Sc3ccccc32)CC1 -0.15% and -4.72%
OCCOCCN1CCN(C(=S)Nc2ccccc2)CC1 6.01%
COC(=O)C1CCN(Cc2cn(Cc3ccccc3)nc2-c2cc3ccccc3o2)CC1 13.5%
COCCNC(=O)C(OC(=O)c1nsc(Cl)c1Cl)C(C)C (centres undefined) 10.9%
CCCN(CC(=O)Nc1cc(Cl)ccc1Cl)C(=O)c1ccc(N2CCCC2=O)cc1 3.44%
COc1cc(/C=N/NC(=O)c2cc(-c3cccc(Br)c3)nc3ccccc23)cc(OC)c1O 13.9%
Cc1nn(C)cc1/C=C1\SC(=S)NC1=O -1.15%
O=C1NC(=S)SC1=Cc1ccc(Cl)cc1 8.39%
O=C1NC(=O)C(=Cc2ccc(Cl)cc2Cl)S1 7.66%
O=C1NC(=S)SC1=Cc1cc(Br)ccc1O 16.8%
O=C1NC(=S)SC1=Cc1ccc(F)cc1 15.8%
Cc1cc(/C=C2\SC(=S)NC2=O)c(C)n1C 26.3%
Cc1cccc(NC(=O)CN2C(=O)NC(C)(c3ccc4c(c3)OCO4)C2=O)c1 (centres undefined) 3.23%
O=C(CSc1ncn[nH]1)N1CCN(c2nnc(-c3ccccc3)c3ccccc23)CC1 11.7%
Cc1cc(C)nc(N/N=C/C2=C(N3CCOCC3)C(=C/c3ccccc3)/CC2)n1 9.21%
COc1ccc(N=C2C(=O)N3c4c(cccc42)C(C)=CC3(C)C)cc1 13.7%
C=CCN(Cc1nc(-c2ccc(OC)cc2)no1)C(=O)c1ccc2c(c1)OCO2 2.96%
Cn1cccc1/C=N/N1CCN(Cc2cccc3ccccc23)CC1 25.4%
CCN(CC)c1ccc(/C=N/N2CCN(Cc3ccccc3Cl)CC2)cc1 -3.36%
Cn1cccc1/C=N/N1CCN(Cc2ccccc2)CC1 23%
Clc1ccc(/C=N/N2CCN(Cc3ccccc3Cl)CC2)cc1 12%
Cc1ccc(NC(=S)NCc2ccc3c(c2)cc(C)n3C)c(C)c1 9.16%
O=C(COC(=O)c1ccc(O)cc1)Nc1cccc(S(=O)(=O)N2CCCCC2)c1 5.81%
C=C(C)c1ccc(C(C)(C)NC(=O)N(Cc2ccccc2)Cc2ccco2)cc1 0.01%
C/C(=C/c1oc2ccc(O)cc2c1[N+](=O)[O-])N(C)C 14.9%
CC(=O)Oc1ccc2oc(/C=C/N(C)C)c([N+](=O)[O-])c2c1 16.9%
O=S1(=O)N=C(Nc2ccc(N3CCOCC3)cc2)c2ccccc21 2.07%
CCN(CC)S(=O)(=O)c1ccc(NC2=NS(=O)(=O)c3ccccc32)cc1 1.99%
CC1(C)CC(=O)C=C(Nc2ccc(F)cc2)C1 -10%
CC(=O)Nc1ccc(NC2=CC(=O)CC(C)(C)C2)cc1 7.91%
N#CCc1ccc(Oc2ccc([N+](=O)[O-])cn2)cc1 5.55%
Cc1oc(-c2ccccc2)nc1C(=O)OCC(=O)NCc1ccc(Cl)cc1 -0.87%
CCCCn1c(N)c(N(CC(C)C)C(=O)c2ccc(Cl)c(S(=O)(=O)N3CCCC3)c2)c(=O)[nH]c1=O 5.8%
COc1cccc(CN2CCCC(C(=O)N3CCCCC3)C2)c1 (centres undefined) 22.1%
CN(Cc1ccccc1)C(=O)C1CCCN(Cc2cccc(Cl)c2)C1 (centres undefined) 3.69%
O=C(C1CCCN(Cc2ccccc2)C1)N1CCCCC1 (centres undefined) 21.6%
O=C(C1CCCN(Cc2ccc(Cl)cc2)C1)N1CCCCC1 (centres undefined) 24.9%
COc1ccc(CN2CCCC(C(=O)N3CCCCC3)C2)cc1 (centres undefined) 26.1%
COc1ccc(CN2CCCC(C(=O)N(C)Cc3ccccc3)C2)cc1OC (centres undefined) 27.7%
O=C(NNC(=O)c1cc2ccccc2o1)c1ccncc1 3.59%
Cc1cc(C[n+]2ccsc2N)c2ncccc2c1 4.36%
NC(=O)CC(NC(=O)c1ccc(Br)cc1)c1ccc(N2CCN(c3ccccn3)CC2)c([N+](=O)[O-])c1 (centres undefined) 4.07%
O=C(NNC(=O)c1ccc([N+](=O)[O-])cc1)NC1CCCCC1 1.53%
CCCC1NC(=O)c2cccnc2-n2c1nc1ccc(Cl)cc1c2=O (centres undefined) 13.8%
Cc1ccc(-n2c(C)cc(=O)cc2C)c(C)c1 6.02%
Cc1ccc(C)c(-n2nnc3ccccc3c2=O)c1 2.95%
Cc1ccc(N2C(=O)CCC2=O)c(C)c1 4.77%
Cc1ccc(C)c(N2CC(=O)N(c3cc(C)ccc3C)CC2=O)c1 1.32%
COc1ccccc1NC(=O)C(C)n1cnc2c(oc3nc4c(cc32)CCCC4)c1=O (centres undefined) -4.17%
COc1ccc(/C=C2/CCCC(C(=O)C(F)(F)F)=C2O)cc1OC 6.67%
CCOC(=O)C(=O)Nc1cc([N+](=O)[O-])ccc1C 0.69%
COc1cc(C(=O)NCCCc2ccccc2)cc(OC)c1OC 5.75%
Cc1ccc(-c2n[nH]c(=S)n2C)cc1 14.7%
Cc1ccc(-c2cn3c(=S)[nH]nc3s2)cc1 22.2%
Cc1cc(CSc2ccccc2C(=O)O)on1 -2.15%
C/C(=N/NC(=O)c1ccc(-c2ccccc2)cc1)c1cc(O)cc(O)c1 14.9%
CC(=O)Nc1cc(S(=O)(=O)Nc2ccc(C)cc2)c(C)cc1C 11.6%
Cc1cc(C(=O)CCC(=O)N(C)CC(=O)Nc2c(Cl)cccc2Cl)c(C)s1 1.85%
C/C(=N\NS(=O)(=O)c1ccc(Cl)c([N+](=O)[O-])c1)c1cc2ccccc2o1 10.9%
CC(=O)c1ccc2c(c1)C1C=CCC1C(c1ccncc1)N2 (centres undefined) 13%
O=C(O)c1ccc2c(c1)C1C=CCC1C(c1ccncc1)N2 (centres undefined) 9.53%
CCOC(=O)C1Nc2ccc(C)cc2C2C=CCC12 (centres undefined) 10.5%
CCOC(=O)c1ccc2c(c1)C1C=CCC1C(C(=O)OCC)N2 (centres undefined) 12.1%
O=C(C[C@H]1C(=O)N(CCc2ccccc2)C[C@@H]1Cc1ccccc1)Nc1ccc(Br)cc1 12.8%
C[C@H]1c2cccc(O)c2C(O)=C2C(=O)C3(O)C(O)=C(C(N)=O)C(=O)[C@@H](N(C)C)[C@@H]3[C@@H](O)[C@@H]21 (some centres undefined) 1.02%
C=C1c2cccc(O)c2C(=O)C2C(=O)[C@]3(O)C(=O)C(C(N)=O)C(=O)[C@@H](N(C)C)[C@@H]3[C@@H](O)[C@H]12 (some centres undefined) 73.9%
C[C@H]1c2cccc(O)c2C(O)=C2C(=O)[C@]3(O)C(O)=C(C(N)=O)C(=O)[C@@H](N(C)C)[C@@H]3[C@@H](O)[C@@H]21 8.18%
CN(C)c1ccc(O)c2c1CC1CC3[C@@H](N(C)C)C(=O)C(C(N)=O)C(=O)[C@]3(O)C(=O)C1C2=O (some centres undefined) 15.3%
CN(C)c1ccc(O)c2c1CC1CC3C(N(C)C)C(=O)C(C(N)=O)=C(O)[C@@]3(O)C(=O)C1=C2O (some centres undefined) 9.88%
C[C@H]1c2cccc(O)c2C(O)=C2C(=O)[C@]3(O)C(O)=C(C(N)=O)C(=O)[C@@H](N(C)C)C3[C@@H](O)C21 (some centres undefined) 2.79%
CC(=O)Nc1ccc(-c2csc(NCCc3ccccc3)n2)cc1 9.25%
O=C1CN(C(=O)COC(=O)Cc2ccccc2F)c2ccccc2N1 3.02%
Nc1cc(S(=O)(=O)Nc2ccccc2Cl)ccc1N1CCCC1 11.5%
O=C(O)CSc1nnc(CNc2cccc(C(F)(F)F)c2)n1Cc1ccco1 10.8%
COC(=O)CCC(=O)NNC(=O)CCC(=O)Nc1cccc(Cl)c1C 8.78%
COc1ccc(OC)c(-c2csc(NC(=O)CSc3ccc(Br)cc3)n2)c1 5.11%
CCn1c(=O)n(CC)c2cc(N3CCCC3)c(NC(=O)c3cccc(OC)c3)cc21 8.3%
CCn1c(=O)n(CC)c2cc(N3CCCC3)c(NC(=O)c3cccc(C)c3)cc21 11.6%
CCn1c(=O)n(CC)c2cc(N3CCCC3)c(NC(=O)c3ccc(F)cc3)cc21 17%
COc1cccc(C(=O)Nc2cc3c(cc2N2CCOCC2)n(C)c(=O)n3C)c1 -34.3%
O=C(NCC(c1ccco1)N1CCCCC1)c1cccnc1 (centres undefined) 0.38%
C/C(N)=C(/C#N)C(=O)CSc1nc2ccccc2n1CC(C)C 8.8%
NC(=S)N=Nc1c(O)n(CC(=O)Nc2ccccc2)c2ccccc12 -6.62%
COc1ccc(C(=O)Nc2c(N)nc(SCC(=O)N3CCC(C)CC3)[nH]c2=O)cc1 6.29%
N#Cc1ccsc1NC(=O)C1=COCCO1 10.4%
CN(C)c1ccc(CNCC2CCCO2)cc1 (centres undefined) -6.93%
CN(C)c1ccc(C(=O)NCC2CCCO2)cc1 (centres undefined) -9.43%
CN(CC(=O)Nc1cccc(S(=O)(=O)N2CCOCC2)c1)CC(=O)Nc1ccc(Cl)c(C(F)(F)F)c1 6.95%
C/C(=N\O)C(C)(C)Nc1ccc(Cl)cc1 11.3%
CC(C)C(CO)NC(=O)CC(=O)NC(CO)C(C)C (centres undefined) 5.27%
CC1CCCC(C)N1/N=C/c1ccc(N(C)C)cc1 (centres undefined) 9.58%
CN(C)c1ccc(C=NN2CCCCCC2)cc1 -2.87%
